# Source: PubChem BioAssay (Tox21)
# Records with an inconclusive call do not appear. Entries that show only a call come without a potency. A number with no mark means an inactive call. Active and inactive are the calls of the source. Unless noted, calls follow the shape of the dose curve; as a rule, active = well fitted curve in the direction sought with a large enough effect in the repeat runs; inconclusive = weak or mixed curves; inactive = no such curve, though single readings can be large; an effect the other way counts as inactive or inconclusive.
# How the values were obtained:
# [1] = qHTS assay to identify small molecule antagonists of the thyroid receptor (TR) signaling pathway - cell viability counter screen (AID 743064); also: nearly all actives have a fitted effect of over 50% in size
# Outline: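 Same-well viability check: GH3.TRE-Luc cells stimulated with 1 nM T3 alongside test compound for 23.5 h, followed by CellTiter-Fluor fluorescence.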
# [2] = qHTS assay to identify small molecule antagonists of the thyroid receptor (TR) signaling pathway (AID 743065); also: series mostly up to about 70 µM; nearly all actives have a fitted effect of over 55% in size
# Outline: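 Antagonism measured as loss of luciferase signal in GH3 cells stably carrying a TRE-luciferase reporter, co-treated with compound and T3 (1 nM final) for 23.5 h at 37 C. Viability was read in the same well by CellTiter-Fluor.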
# [3] = test system: thyroid hormone receptor (rat, GH3 cells); test: qHTS assay to identify small molecule agonists of the thyroid receptor (TR) signaling pathway (AID 743066; calls by dose curve)
# [4] = molecular target: Estrogen receptor (Homo sapiens) (UniProt P03372); test: qHTS assay to identify small molecule antagonists of the estrogen receptor alpha (ER-alpha) signaling pathway (AID 743069; active = well fitted curve in the direction sought with a large enough effect in the signal ratio in the repeat runs, not every such curve was filed as active; the % refers to the signal ratio)
# Outline: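 Compound effects are measured against 17beta-estradiol stimulation in HEK293 cells with a UAS-controlled beta-lactamase reporter for ER-alpha. Exposure lasts 18 hr at 37C; LiveBLAzer B/G FRET substrate follows for 2 hr at room temperature.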
# [5] = qHTS assay to identify small molecule antagonists of the estrogen receptor alpha (ER-alpha) signaling pathway - cell viability counter screen (AID 743074; calls by dose curve;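 also: HEK293 cells carrying ER-alpha-UAS-bla reporter stimulated with 17beta-estradiol; nearly all actives have a fitted effect of over 45% in size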)
# [6] = molecular target: Estrogen receptor (Homo sapiens) (UniProt P03372); test: qHTS assay to identify small molecule agonists of the estrogen receptor alpha (ER-alpha) signaling pathway (AID 743075; calls by dose curve)
# [7] = molecular target: Estrogen receptor (Homo sapiens) (UniProt P03372); test: qHTS assay to identify small molecule agonists of the estrogen receptor alpha (ER-alpha) signaling pathway using the BG1 cell line (AID 743079); also: nearly all actives have a fitted effect of over 20% in size; also: potency is read from the fitted curve at half-maximal effect
# [8] = qHTS assay to identify small molecule antagonists of the estrogen receptor alpha (ER-alpha) signaling pathway using the BG1 cell line (AID 743080; calls by dose curve;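 also: BG1 cells stimulated with 17beta-estradiol alongside compound; series mostly up to about 70 µM; nearly all actives have a fitted effect of over 25% in size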)
# Outline: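 Luminescence from a 4×ERE-luciferase reporter in BG1-Luc-4E2 cells served as read-out. Cells, pre-cultured 5 days in stripped-serum phenol-red-free medium, were exposed to compound with 17beta-estradiol co-stimulation for 21.5 h at 37 C.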
# [9] = qHTS assay to identify small molecule antagonists of the estrogen receptor alpha (ER-alpha) signaling pathway using the BG1 cell line - cell viability counter screen (AID 743081);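 also: compound given together with 17beta-estradiol as the ER stimulus; series mostly up to about 70 µM; nearly all actives have a fitted effect of over 45% in size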
# Aromatase (Homo sapiens) = Aromatase (Homo sapiens) (UniProt P11511); test: qHTS assay to identify aromatase inhibitors (AID 743083); also: series mostly up to about 70 µM; nearly all actives have a fitted effect of over 55% in size
# [10] = qHTS assay to identify aromatase inhibitors - cell viability counter screen (AID 743084);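 also: cells stimulated with testosterone during compound exposure; nearly all actives have a fitted effect of over 55% in size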
# [11] = molecular target: Aryl hydrocarbon receptor (Homo sapiens) (UniProt P35869); test: qHTS assay to identify small molecule that activate the aryl hydrocarbon receptor (AhR) signaling pathway (AID 743085);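 also: HG2L7.5c1 human HepG2 liver cells with stably integrated DRE-driven firefly reporter; series mostly up to about 70 µM; nearly all actives have a fitted effect of over 15% in size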
# Outline: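 Reporter assay in engineered HepG2 line HG2L7.5c1, whose plasmid carries twenty dioxin responsive elements upstream of firefly luciferase. Treatment lasted 24 h at 37C; ONE-Glo luminescence gauged induction.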
# [12] = qHTS assay to identify small molecule that activate the aryl hydrocarbon receptor (AhR) signaling pathway - cell viability counter screen (AID 743086);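 also: HepG2 liver cells carrying the AhR DRE luciferase reporter; series mostly up to about 70 µM; nearly all actives have a fitted effect of over 45% in size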
# Outline: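 Cytotoxicity counter screen: CellTiter-Fluor signal (30 min, 37 C) in 4000 HepG2 cells/well carrying the DRE-luciferase reporter, following 24 h compound exposure at 37 C.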
# [13] = molecular target: Peroxisome proliferator-activated receptor gamma (Homo sapiens) (UniProt P37231); test: qHTS assay to identify small molecule agonists of the peroxisome proliferator-activated receptor gamma (PPARg) signaling pathway (AID 743094; active = well fitted activation curve with a large enough effect in the signal ratio in the repeat runs, not every such curve was filed as active; the % refers to the signal ratio)
# Outline: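 Quantitative HTS agonist mode: stable HEK293H line with UAS-beta-lactamase reporter under PPARg control, 17 h compound exposure at 37C, fluorescence after 1 h FRET substrate loading at room temperature.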
# [14] = qHTS assay to identify small molecule antagonists of the peroxisome proliferator-activated receptor gamma (PPARg) signaling pathway - cell viability counter screen (AID 743194); also: nearly all actives have a fitted effect of over 55% in size
# Outline: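 Viability was measured as CellTiter-Glo luminescence in GeneBLAzer PPARg UAS-bla HEK293H cells. These cells had been exposed 17 h at 37 C to compounds together with rosiglitazone at 50 nM final, with the beta-lactamase readout taken in the same wells.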
# [15] = qHTS assay for small molecule agonists of the antioxidant response element (ARE) signaling pathway (AID 743202; active = well fitted activation curve with a large enough effect in the signal ratio in the repeat runs, not every such curve was filed as active; the % refers to the signal ratio)
# Outline: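 An ARE-responsive beta-lactamase gene stably integrated in HepG2 cells serves as reporter. After 5 h plating and 16 h compound incubation at 37 C, fluorescence of the B/G FRET substrate was measured.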
# [16] = qHTS assay for small molecule agonists of the antioxidant response element (ARE) signaling pathway - cell viability counter screen (AID 743203; calls by dose curve; also: nearly all actives have a fitted effect of over 55% in size)
# Outline: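 Seeded at 2,000 cells/well, ARE-bla HepG2 cells were incubated 5 hrs before compound addition. After 16 hrs of treatment at 37C with 5% CO2, CellTiter-Glo reagent was added and luminescence read 30 min later.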
# [17] = qHTS assay for small molecule activators of the heat shock response signaling pathway - cell viability counter screen (AID 743209); also: nearly all actives have a fitted effect of over 50% in size
# Outline: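 First, HSE-bla HeLa cells were seeded at 1500 cells/well and kept overnight at 37 C. Next, compounds were pinned in and incubated 5 h. After the FRET substrate step, CellTiter-Glo was added and luminescence read 30 min later.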
# [18] = molecular target: Peroxisome proliferator-activated receptor gamma (Homo sapiens) (UniProt P37231); test: qHTS assay to identify small molecule antagonists of the peroxisome proliferator-activated receptor gamma (PPARg) signaling pathway (AID 743191; calls by dose curve; also: series mostly up to about 63 µM; nearly all actives have a fitted effect of over 30% in size)
# Outline: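 Beta-lactamase reporter under UAS control in HEK293H PPARg-bla cells; compound treatment 17 h at 37C. Read-out: fluorescence intensity after 1 h room-temperature incubation with LiveBLAzer B/G FRET substrate.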
# [19] = qHTS assay for small molecule activators of the heat shock response signaling pathway (AID 743210; active = well fitted activation curve with a large enough effect in the signal ratio in the repeat runs, with a control signal flat, not every such curve was filed as active; the % refers to the signal ratio;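 also: HeLa cells with beta-lactamase reporter driven by heat shock elements; series mostly up to about 63 µM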)
# Outline: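 In HSE-bla HeLa cells, 5 h compound incubation (37 C) precedes addition of LiveBLAzer B/G substrate; after 2.5 h at room temperature, fluorescence intensity indicates reporter induction.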
# Peroxisome proliferator-activated receptor gamma (Homo sapiens), sequence (P37231 whole entry, looked up): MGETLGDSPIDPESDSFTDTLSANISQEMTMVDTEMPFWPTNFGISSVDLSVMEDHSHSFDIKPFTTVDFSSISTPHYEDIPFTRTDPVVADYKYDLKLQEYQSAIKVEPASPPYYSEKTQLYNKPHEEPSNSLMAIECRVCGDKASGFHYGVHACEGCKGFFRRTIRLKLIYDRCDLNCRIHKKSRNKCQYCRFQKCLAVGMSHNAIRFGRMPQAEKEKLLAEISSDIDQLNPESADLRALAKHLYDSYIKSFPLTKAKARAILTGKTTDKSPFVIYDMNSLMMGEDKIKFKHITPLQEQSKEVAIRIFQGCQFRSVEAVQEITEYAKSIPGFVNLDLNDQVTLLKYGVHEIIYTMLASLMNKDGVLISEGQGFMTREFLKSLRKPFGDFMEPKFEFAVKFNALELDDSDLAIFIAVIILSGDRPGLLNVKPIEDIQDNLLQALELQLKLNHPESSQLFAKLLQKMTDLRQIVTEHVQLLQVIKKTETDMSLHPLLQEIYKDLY
# Aromatase (Homo sapiens), sequence (P11511 whole entry, looked up): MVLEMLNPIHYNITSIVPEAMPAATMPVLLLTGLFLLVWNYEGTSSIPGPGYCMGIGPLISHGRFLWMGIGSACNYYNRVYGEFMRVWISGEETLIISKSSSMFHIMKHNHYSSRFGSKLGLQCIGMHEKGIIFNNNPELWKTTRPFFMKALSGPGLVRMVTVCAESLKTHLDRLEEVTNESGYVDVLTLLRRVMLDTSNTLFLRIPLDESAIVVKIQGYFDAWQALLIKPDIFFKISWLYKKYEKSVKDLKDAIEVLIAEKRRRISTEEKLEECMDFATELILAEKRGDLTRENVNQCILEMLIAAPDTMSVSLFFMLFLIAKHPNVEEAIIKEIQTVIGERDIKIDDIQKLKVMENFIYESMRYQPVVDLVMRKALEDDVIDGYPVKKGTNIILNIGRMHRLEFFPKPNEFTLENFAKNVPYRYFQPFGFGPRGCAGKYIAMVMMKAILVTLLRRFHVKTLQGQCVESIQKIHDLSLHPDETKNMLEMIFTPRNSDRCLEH
# Estrogen receptor (Homo sapiens), sequence (P03372 whole entry, looked up): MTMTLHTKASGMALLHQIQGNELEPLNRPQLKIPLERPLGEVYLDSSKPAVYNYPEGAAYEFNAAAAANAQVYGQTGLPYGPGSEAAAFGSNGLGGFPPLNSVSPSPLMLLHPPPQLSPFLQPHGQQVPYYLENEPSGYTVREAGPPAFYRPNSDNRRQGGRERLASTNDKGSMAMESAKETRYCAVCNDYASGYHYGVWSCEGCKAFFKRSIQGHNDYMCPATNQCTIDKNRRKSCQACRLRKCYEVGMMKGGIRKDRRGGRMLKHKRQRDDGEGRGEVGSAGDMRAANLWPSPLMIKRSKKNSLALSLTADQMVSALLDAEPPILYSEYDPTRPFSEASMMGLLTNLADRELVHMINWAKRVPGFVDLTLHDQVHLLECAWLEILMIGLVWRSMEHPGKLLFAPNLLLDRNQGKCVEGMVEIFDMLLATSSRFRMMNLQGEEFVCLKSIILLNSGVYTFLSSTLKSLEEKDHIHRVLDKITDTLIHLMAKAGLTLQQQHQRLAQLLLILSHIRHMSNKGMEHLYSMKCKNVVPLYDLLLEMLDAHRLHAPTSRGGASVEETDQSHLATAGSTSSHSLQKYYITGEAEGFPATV
# Aryl hydrocarbon receptor (Homo sapiens), sequence (P35869 whole entry, looked up): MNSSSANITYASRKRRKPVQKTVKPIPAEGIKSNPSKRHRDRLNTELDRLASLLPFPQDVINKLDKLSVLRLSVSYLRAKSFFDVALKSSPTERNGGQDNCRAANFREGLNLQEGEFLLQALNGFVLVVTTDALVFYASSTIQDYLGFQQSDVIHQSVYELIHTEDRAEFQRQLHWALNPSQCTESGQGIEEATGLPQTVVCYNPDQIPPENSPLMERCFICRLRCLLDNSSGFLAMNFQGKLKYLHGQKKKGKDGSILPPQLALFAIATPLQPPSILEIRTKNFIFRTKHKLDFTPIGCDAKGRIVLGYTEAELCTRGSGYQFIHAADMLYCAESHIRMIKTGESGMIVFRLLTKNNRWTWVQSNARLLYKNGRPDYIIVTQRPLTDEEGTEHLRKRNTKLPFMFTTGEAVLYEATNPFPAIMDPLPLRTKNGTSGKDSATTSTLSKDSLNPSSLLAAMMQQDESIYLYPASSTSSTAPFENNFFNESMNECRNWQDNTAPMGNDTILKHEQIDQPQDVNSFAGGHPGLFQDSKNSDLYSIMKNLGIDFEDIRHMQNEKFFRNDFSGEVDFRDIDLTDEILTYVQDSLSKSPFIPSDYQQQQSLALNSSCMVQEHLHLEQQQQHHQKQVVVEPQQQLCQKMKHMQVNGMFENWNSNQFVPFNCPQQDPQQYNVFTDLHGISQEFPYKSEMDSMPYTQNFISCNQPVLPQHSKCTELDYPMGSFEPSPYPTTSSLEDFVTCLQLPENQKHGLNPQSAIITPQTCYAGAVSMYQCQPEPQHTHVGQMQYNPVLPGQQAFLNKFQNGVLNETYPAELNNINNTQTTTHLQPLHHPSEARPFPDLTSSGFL
SMILES,Potency [1],Potency [2],outcome [3],Potency [4],Potency [5],Potency [6],Potency [7],Potency [8],outcome [9],outcome (Aromatase (Homo sapiens)),Potency [10],Potency [11],Potency [12],Potency [13],outcome [14],Potency [15],outcome [16],outcome [17],Potency [18],outcome [19]
C=COCC1CCC(COC=C)CC1 (stereo not drawn),inactive,inactive,inactive,inactive,inactive,inactive,inactive,inactive,inactive,inactive,inactive,inactive,inactive,inactive,inactive,inactive,inactive,inactive,–,–
COc1ccc2cc1Oc1cc3c(cc1OC)CC[N+](C)(C)[C@H]3Cc1ccc(cc1)Oc1c(OC)c(OC)cc3c1[C@@H](C2)[N+](C)(C)CC3,inactive,inactive,inactive,inactive,inactive,inactive,inactive,inactive,inactive,inactive,inactive,inactive,inactive,inactive,–,inactive,inactive,inactive,inactive,inactive
CCCCN1C=CN(C)C1,inactive,inactive,inactive,inactive,inactive,inactive,inactive,inactive,inactive,inactive,inactive,inactive,inactive,inactive,inactive,inactive,inactive,inactive,inactive,inactive
CC1=CC(=O)[C@H]2C[C@@H]1C2(C)C,inactive,inactive,inactive,inactive,inactive,inactive,inactive,inactive,inactive,inactive,inactive,inactive,inactive,inactive,inactive,inactive,inactive,inactive,inactive,inactive
CN(C)CCN(C)CCN(C)C,inactive,inactive,inactive,inactive,inactive,inactive,inactive,inactive,inactive,inactive,inactive,inactive,inactive,inactive,inactive,inactive,inactive,inactive,inactive,inactive
OCCCCCO,inactive,inactive,inactive,inactive,inactive,inactive,40.3 µM (active),inactive,inactive,inactive,inactive,inactive,inactive,inactive,–,inactive,inactive,inactive,inactive,inactive
O=C(O)CC(C(=O)O)S(=O)(=O)O (stereo not drawn),inactive,inactive,inactive,inactive,inactive,inactive,inactive,inactive,inactive,inactive,inactive,inactive,inactive,inactive,inactive,inactive,inactive,–,inactive,–
CC(=O)C1CCCCC1=O (stereo not drawn),inactive,inactive,inactive,inactive,inactive,inactive,inactive,inactive,inactive,inactive,inactive,inactive,inactive,inactive,inactive,inactive,inactive,inactive,inactive,inactive
CC(=O)c1cnccn1,inactive,inactive,inactive,inactive,inactive,inactive,inactive,inactive,inactive,inactive,inactive,inactive,inactive,inactive,inactive,inactive,inactive,inactive,–,inactive
CC(C)CCCO,inactive,inactive,inactive,inactive,inactive,inactive,inactive,inactive,inactive,inactive,inactive,inactive,inactive,inactive,inactive,inactive,inactive,inactive,–,inactive
O=C(O)c1cn(C2CC2)c2cc(N3CCNCC3)c(F)cc2c1=O,inactive,inactive,inactive,inactive,inactive,inactive,inactive,–,inactive,–,inactive,–,inactive,inactive,inactive,–,–,inactive,inactive,inactive
CC(=O)Oc1cccc(C)c1,inactive,inactive,inactive,inactive,inactive,inactive,inactive,–,inactive,inactive,inactive,inactive,inactive,inactive,inactive,inactive,inactive,inactive,inactive,inactive
CCCCOCCOC(=O)COc1cc(Cl)c(Cl)cc1Cl,inactive,inactive,inactive,inactive,inactive,inactive,inactive,inactive,inactive,inactive,inactive,inactive,inactive,–,inactive,inactive,inactive,inactive,–,inactive
c1coc(CNc2ncnc3nc[nH]c23)c1,inactive,inactive,inactive,inactive,inactive,inactive,–,–,inactive,inactive,inactive,inactive,inactive,inactive,inactive,–,inactive,inactive,–,inactive
CN(C)CCCN(C)CCCN(C)C,inactive,inactive,inactive,inactive,inactive,inactive,–,inactive,inactive,inactive,inactive,inactive,inactive,inactive,inactive,–,inactive,inactive,inactive,inactive
CC(=O)c1ccccc1[N+](=O)[O-],inactive,inactive,inactive,inactive,inactive,inactive,inactive,–,inactive,inactive,inactive,inactive,inactive,inactive,inactive,inactive,inactive,inactive,inactive,inactive
Cc1cccc(C)c1NC(=O)CC12CCCN1CCC2,inactive,inactive,inactive,inactive,inactive,inactive,inactive,inactive,inactive,inactive,inactive,inactive,inactive,–,inactive,–,inactive,inactive,–,inactive
CCCCCCC1CCC(=O)O1 (stereo not drawn),inactive,inactive,inactive,inactive,inactive,inactive,inactive,inactive,inactive,inactive,inactive,–,inactive,inactive,inactive,–,inactive,inactive,–,inactive
CO[C@@]1(NC(=O)CSC[C@@H](N)C(=O)O)C(=O)N2C(C(=O)O)=C(CSc3nnnn3C)CS[C@@H]21,inactive,inactive,inactive,inactive,inactive,inactive,inactive,inactive,–,inactive,inactive,inactive,inactive,inactive,inactive,–,inactive,inactive,inactive,inactive
CCC(C(=O)NC(=O)NC(C)=O)c1ccccc1 (stereo not drawn),inactive,inactive,inactive,inactive,inactive,inactive,inactive,inactive,–,inactive,inactive,inactive,inactive,inactive,–,inactive,inactive,inactive,inactive,–
CCCCc1ccc2c(n1)[C@@H](c1ccc(OC)cc1C[C@H](C)C(=O)O)[C@H](C(=O)O)[C@H]2c1ccc2c(c1)OCO2,inactive,inactive,inactive,inactive,inactive,inactive,inactive,–,inactive,inactive,inactive,inactive,inactive,inactive,inactive,inactive,inactive,inactive,inactive,inactive
O=C(O)Cc1csc(-c2ccc(Cl)cc2)n1,inactive,inactive,inactive,inactive,inactive,inactive,inactive,inactive,inactive,inactive,inactive,inactive,inactive,–,inactive,inactive,inactive,inactive,inactive,inactive
CC1=NN(c2cccc(S(=O)(=O)O)c2)C(=O)C1,inactive,inactive,inactive,inactive,inactive,inactive,inactive,inactive,inactive,inactive,inactive,–,inactive,–,inactive,–,inactive,inactive,inactive,inactive
CN(C)C(=O)Oc1cccc([N+](C)(C)C)c1,inactive,inactive,inactive,inactive,inactive,inactive,inactive,–,inactive,inactive,inactive,inactive,inactive,inactive,inactive,inactive,inactive,inactive,–,inactive
CC(CO)(CO)[N+](=O)[O-],inactive,inactive,inactive,inactive,inactive,inactive,–,inactive,inactive,–,inactive,inactive,inactive,inactive,–,inactive,inactive,inactive,inactive,–
C[N+]1(C)CCCC(OC(=O)C(O)(c2ccccc2)c2ccccc2)C1 (stereo not drawn),inactive,inactive,inactive,inactive,inactive,inactive,–,–,inactive,inactive,inactive,inactive,inactive,–,inactive,–,inactive,inactive,–,inactive
CC(C)c1ccc2ncccc2c1,inactive,inactive,inactive,inactive,inactive,inactive,inactive,inactive,inactive,inactive,inactive,inactive,inactive,–,inactive,inactive,inactive,inactive,–,inactive
CC(C)(CCC(=O)O)C(=O)O,inactive,inactive,inactive,inactive,inactive,inactive,inactive,inactive,inactive,inactive,inactive,inactive,inactive,inactive,–,–,inactive,–,–,inactive
CC(N)C12CC3CC(CC(C3)C1)C2 (stereo not drawn),inactive,inactive,inactive,inactive,inactive,inactive,inactive,–,inactive,inactive,inactive,inactive,inactive,inactive,inactive,inactive,inactive,inactive,inactive,inactive
